Results reported in PubChem BioAssay (NCI).
The panel holds about 83,000 compounds, 20% with a hit somewhere; the sample as a whole holds those more often.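 Cells were grown in 96-well plates and exposed to the test compound at a single concentration for 48 hours; results are reported as percent growth, with values below 10 considered active.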 The source made the active and inactive calls.

Key:
Assay in all cases: NCI-60 one-dose screen, 48 h (100 = growth as untreated, 0 = no growth, -100 = all killed)
Details in all cases: 10 µM unless noted
[1] = system: HCT-15 colon
[2] = system: HT29 colon
[3] = system: SNB-75 CNS
[4] = system: SNB-19 CNS
[5] = system: U251 CNS
[6] = system: PC-3 prostate
[7] = system: SK-MEL-5 melanoma
[8] = system: UACC-62 melanoma
[9] = system: LOX IMVI melanoma
[10] = system: SK-MEL-28 melanoma

Measured: growth

Cc1ccc(NC(=O)c2sc3nc(C)c(Br)c(C)c3c2N)cc1
inactive: [1] 93.4% | [2] 87.4% | [3] 20.9% | [4] 66.3% | [5] 50.8% | [6] 53.7% | [7] 73.1% | [8] 67.2% | [9] 62.1% | [10] 75.4%

Cc1ccc(C(=O)c2ccc(CC(=O)N/N=C/c3ccccc3O)n2C)cc1
inactive: [1] 43.5% | [2] 101% | [3] 59.6% | [4] 79.3% | [5] 76.2% | [6] 86.8% | [7] 87.4% | [8] 87.2% | [9] 58% | [10] 84.3%

C=C(C)[C@@H]1CC[C@]2(C(=O)O)CC[C@]3(C)[C@H](CC[C@@H]4[C@@]5(C)CCC(NC(=O)c6cccc(OC(C)=O)c6OC(C)=O)C(C)(C)[C@@H]5CC[C@]43C)[C@@H]12 (stereo not given in full)
active: [1] 6.94% | [2] 8.01% | [5] 9.78% | [7] -81.7% | [8] -38.3% | [9] -74.1%
inactive: [3] 12.5% | [4] 26% | [6] 17.6% | [10] 12%

NC(Cc1ccc(O)c([N+](=O)[O-])c1)C(=O)O (stereo not given)
inactive: [1] 98.5% | [2] 99.1% | [3] 97.2% | [4] 105% | [5] 97.2% | [6] 90.5% | [7] 105% | [8] 103% | [9] 94.3% | [10] 99.9%

O=C(Nc1cccc(-c2ccc(Cl)c(C(F)(F)F)c2)c1)C1CCN(Cc2cccc3cccnc23)CC1
active: [1] -83% | [2] -62.2% | [5] -82.4% | [7] -93.4% | [9] -98.2% | [10] -67.6%
inactive: [3] 40.3% | [4] 61.4% | [6] 10.8% | [8] 25.9%

COc1ccc(OC)c(Nc2nnc(-c3ccc(O)c(OC)c3)o2)c1
inactive: [1] 46.5% | [2] 99% | [3] 15.2% | [4] 70% | [5] 65.1% | [6] 74.8% | [7] 71.6% | [8] 96.7% | [9] 43.3% | [10] 108%

Nc1ncnc2c1C(c1ccc(Br)cc1)c1sc3c(F)cccc3c1O2 (stereo not given)
inactive: [1] 97.1% | [2] 100% | [3] 83.7% | [4] 110% | [5] 98% | [6] 87.4% | [7] 96.2% | [8] 80.1% | [9] 82.9% | [10] 119%

COc1ccc2[nH]c(C(=O)N3CCN(C(=O)OCc4ccc5c(Cl)cc(Cl)c(O)c5n4)CC3)cc2c1
active: [1] -44.2% | [2] -67.1% | [3] -98.5% | [5] -97.9% | [6] -73.4% | [7] -99% | [8] -97.4% | [9] -95.3% | [10] -95.8%
inactive: [4] 35.3%

CCCCCCCCCCCCCCCCOCCCOP(=O)(O)C1CCCN(O)C1=O (stereo not given)
inactive: [2] 23.1% | [3] 22.8% | [4] 22% | [5] 18.7% | [6] 13.5% | [10] 38.3%
active: [1] 7.93% | [7] -65.8% | [8] -13% | [9] 0.67%

COc1ccccc1NC(=O)N=Nc1c(O)[nH]c2ccccc12
inactive: [1] 94.4% | [2] 105% | [3] 82.7% | [4] 89.7% | [5] 97.3% | [6] 89.7% | [7] 94.1% | [8] 79.2% | [9] 98.2% | [10] 104%

COc1cc(NS(=O)(=O)c2ccc(-c3cnc(C4CC4)o3)cc2)ccc1F
active: [2] 2.64% | [3] -15.8%
inactive: [1] 20.9% | [4] 25.6% | [5] 22.1% | [6] 33.9% | [7] 15.5% | [8] 31.6% | [9] 35% | [10] 65.2%

Cc1ccc(-c2nc(N3CCCNCC3)c3oc(-c4ccccc4)nc3n2)cc1
active: [1] -85.1% | [2] -82.8% | [3] -67.3% | [4] 8.75% | [5] -85.9% | [6] -88.7% | [7] -93.4% | [8] -91.8% | [9] -91.6% | [10] -93.4%

CNC(=O)c1[nH]cc(-c2ccc(OC)cc2)c1-c1cc(OC)c2c(c1OC)OCO2
inactive: [1] 97.1% | [2] 108% | [3] 66.9% | [4] 93.9% | [5] 98.4% | [6] 92.1% | [7] 100% | [8] 90% | [9] 96.5% | [10] 101%

O=C1Nc2ccc(C(=O)O)cc2/C1=N/c1nnc(Sc2ccccc2)s1
inactive: [1] 104% | [2] 115% | [3] 94.2% | [4] 102% | [5] 98% | [6] 104% | [7] 104% | [8] 99% | [9] 96.3% | [10] 112%

CCCCCOC(=O)c1c(C)[nH]c(/C=C2\N=C(c3ccc[nH]3)C=C2OC)c1C
active: [1] -28.8% | [2] -28% | [3] -28.1% | [5] -24.1% | [7] -100% | [8] -70.9% | [9] -99.7% | [10] -45.8%
inactive: [4] 21.2% | [6] 12.3%

COc1ccc(C(=O)Nc2cccc(-c3cc(=O)c4c(OC)c(OC)c(OC)cc4o3)c2)cc1
inactive: [1] 45.2% | [2] 46.7% | [3] 67.6% | [4] 64.6% | [5] 72.3% | [6] 31.9% | [7] 50.2% | [8] 55.4% | [9] 41.9% | [10] 69%

CCN(CC)CC(O)COc1c(Br)c(Br)c(Br)c2c1OC(C)(C)C2 (stereo not given)
inactive: [1] 97.3% | [2] 18.9% | [3] 91.3% | [4] 73.4% | [5] 85.6% | [6] 78.1% | [9] 52.9% | [10] 64%
active: [7] -78.9% | [8] -43.7%

CC/C=C\C[C@H](O)C/C=C1/C(=O)C=C[C@@H]1C/C=C\CCCC(=O)N(C)C
inactive: [3] 72.2% | [4] 27.1% | [10] 21.5%
active: [1] -21.8% | [2] -71.5% | [5] -31% | [6] 2.37% | [7] -88.6% | [8] -31.6% | [9] -84.3%

COc1ccc(C2=C(Nc3ccc(C(=O)Nc4ccccc4)cc3)C(=O)N(C)C2=O)cc1
inactive: [1] 89.1% | [2] 84% | [3] 88.9% | [4] 95.3% | [5] 95.4% | [6] 80.7% | [7] 96.2% | [8] 92.3% | [9] 84.6% | [10] 111%

CCOC(=O)c1cc2c(n1Cc1cc(OC)c(OC)c(OC)c1)-c1nc(N)sc1CCC2
inactive: [1] 35.9% | [2] 19.3% | [3] 60.3% | [4] 61.3% | [5] 38.9% | [6] 26.3% | [7] 19.6% | [8] 35.5% | [9] 48.5% | [10] 69.4%

CCn1cc(C(=O)O)c(=O)c2cc(F)c(N3CCN(CC(=O)Nc4ccc(S(=O)(=O)Nc5nccc(C)n5)cc4)C(C)C3)c(F)c21 (stereo not given)
active: [7] -93.3%
inactive: [1] 100% | [2] 117% | [3] 95.7% | [4] 98.7% | [5] 110% | [6] 98% | [8] 94.2% | [9] 95.6% | [10] 107%

NC(=O)C(=O)c1ccccc1NC=O
inactive: [1] 105% | [2] 101% | [3] 77.2% | [4] 99.9% | [5] 96.3% | [6] 90.1% | [7] 103% | [8] 92.1% | [9] 93.1% | [10] 101%

O=C(O)c1cn(C2CC2)c2cc(N3CCN(Cc4ccc5ccccc5c4O)CC3)c(F)cc2c1=O
inactive: [4] 78.3% | [5] 45.8% | [6] 39.3% | [7] 61.6% | [8] 38.8% | [9] 40.1% | [10] 38.6%
active: [1] 9.69% | [2] -32.4% | [3] -14.4%

COC12C=C/C(=C(/C(=O)OCc3ccncc3)C(=O)CCCCCCCCC3(OC)C=C/C(=C(/C(=O)OCc4ccncc4)C(=O)CCCCCCCC1)O3)O2
active: [1] -57.7% | [2] 1.11% | [3] -57.2% | [4] 7.98% | [5] -50.1% | [6] -35% | [7] -84.5% | [8] -63% | [9] -63.9% | [10] -61.1%
